# In the library only some 3.7% were active in any assay of this set; here they are far more common.
# Kir21 block – inhibitors of mouse Kir2.1 inward-rectifier potassium channel | P35561 | HEK293-Kir2.1, FluxOR thallium flux fluorescence; hits give low values | B-score at 10 µM | actives 0.85% (n = 310,000);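 active = fluorescence ratio B-score at or below minus 3 SD of library scores, with starting-brightness B-score within 2 SD, cut at about -4.2 in these data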;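 also: channel flux triggered by added potassium and thallium sulfate stimulus; B-score of peak minus minimum fluorescence over baseline after thallium stimulus; more negative B-score means stronger Kir2.1 block with less thallium influx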
# CHT inh – inhibitors of human choline transporter CHT; Q9GZV3; CHT-expressing cells, membrane potential dye, choline response; hits give low values; B-score at 10 µM; actives 0.86% (n = 310,000); AID 488975;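 active = B-score over 3 SD under the library average, and starting fluorescence ratio not unusually high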;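 also: choline stimulus applied at its EC90 after an EC20 pre-addition; B-score computed on integrated fluorescence ratio after choline addition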
# Target sequence (Q9GZV3 whole entry, looked up): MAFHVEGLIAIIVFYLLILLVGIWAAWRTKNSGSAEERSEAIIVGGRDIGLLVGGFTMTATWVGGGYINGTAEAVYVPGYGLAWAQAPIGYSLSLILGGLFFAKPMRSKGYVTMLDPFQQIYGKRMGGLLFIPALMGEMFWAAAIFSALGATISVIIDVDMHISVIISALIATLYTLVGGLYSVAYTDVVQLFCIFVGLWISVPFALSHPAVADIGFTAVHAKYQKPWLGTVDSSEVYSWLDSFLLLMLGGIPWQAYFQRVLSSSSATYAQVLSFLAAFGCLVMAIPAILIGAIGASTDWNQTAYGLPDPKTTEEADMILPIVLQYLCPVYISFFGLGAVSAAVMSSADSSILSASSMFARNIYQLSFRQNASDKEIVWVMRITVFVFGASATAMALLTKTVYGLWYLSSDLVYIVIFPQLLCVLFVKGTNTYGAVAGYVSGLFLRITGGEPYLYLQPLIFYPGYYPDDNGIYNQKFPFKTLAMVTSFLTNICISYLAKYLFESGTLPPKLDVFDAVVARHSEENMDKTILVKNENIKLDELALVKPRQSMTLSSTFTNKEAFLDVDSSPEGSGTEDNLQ
# CHT allo act – human CHT allosteric activation; Q9GZV3; CHT-expressing cells, membrane potential dye, choline EC20; hits give high values; LV-AA mutant CHT in HEK293 cells; B-score at 10 µM; actives 0.49% (n = 310,000);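 active = initial fluorescence not abnormally high and integrated response B-score, plate-corrected, over 3 SD above library mean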
# GPR7 antag – antagonists of human GPR7 (neuropeptides B/W receptor 1) | GPR7-expressing cells, fluorescence antagonist assay | actives 1.1% (n = 290,000) | inhibition, % at 4.4 µM | AID 1861 | P48145; in the data active = inhibition above about 16%, passing the limit was not always enough;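 also: cells stimulated with the agonist NPW; 0% = agonist with vehicle and 100% = vehicle without agonist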
# ANO1 activ – mouse TMEM16A channel activation, primary screen; B-score at 10 µM; AID 623877; HEK293 TMEM16A/YFP-H148Q/I152L, iodide quench fluorescence; hits give low values; Q8BHY3; actives 0.3% (n = 340,000);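 active = fluorescence-ratio B-score plate-corrected deviation score at least 3 library SD below zero, with starting fluorescence score within 5 deviations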;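 also: channel opened by trigger with iodide after compound preincubation; score built on the fluorescence ratio of max minus min over baseline; more negative score means more quench and so TMEM16A activation or potentiation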
# ANO1 block – blocks the mouse calcium-activated chloride channel TMEM16A | Q8BHY3 | HEK293 TMEM16A/YFP iodide influx fluorescence, ionomycin | normalized B-score (activity score, 25-100; higher = stronger inhibition) at 10 µM | actives 1.2% (n = 310,000) | AID 588511;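 active = ratio plate-corrected score three or more library SD toward inhibition, starting fluorescence score within five deviations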;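 also: score derived from kinetic fluorescence span divided by baseline fluorescence per well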
# CHT activ conf – human CHT activation, confirmatory screen; shares compounds with CHT allo act; CHT-expressing cells, membrane potential dye fluorescence (FDSS); % of choline EC20–EC90 response window; HEK293 expressing CHT LV-AA mutant; choline added at its EC20; activation, % at 10 µM; actives 91% (n = 2,500);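 active = primary screen active, with duplicate mean activation above negative control mean plus 3 SD, cut at about 11% in these data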
# HEK293 MP dye – CHT activator counter-screen hit in parental HEK293 cells; shares compounds with CHT allo act; membrane potential dye fluorescence (FDSS); measured after EC20 choline addition; ratio readout change at 10 µM, hits read low; actives 62% (n = 2,500); AID 623908;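 active = duplicate-averaged ratio beyond 3 SD from buffer wells, up or down, though filed actives are nearly all decreases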
# Active calls of the source: *; i = inactive; . = no result given.
SMILES,Kir21 block,CHT inh,CHT allo act,GPR7 antag,ANO1 activ,ANO1 block,CHT activ conf,HEK293 MP dye
CCCC(=O)Nc1c2c(nn1-c1ccc(F)cc1)CS(=O)(=O)C2,1.77,i,i,-3.6,i,i,.,.
COc1ccc(CCNC(=O)CNCC(c2ccccc2)N(C)C)cc1OC (stereo unspecified),-0.09,i,i,-3.6,i,i,.,.
COc1cc(OC)cc(C(=O)OCC(=O)NC(C)CCc2ccccc2)c1 (stereo unspecified),-1.16,i,i,2.7,i,i,.,.
Cc1cccc2c(=O)cc(C)n(Cc3ccccc3)c12,1.56,i,i,-6.3,i,i,.,.
Cc1nn(C)c(C(=O)NNC(=S)NCC(C)C)c1Cl,-1.17,i,i,-12.9,i,i,.,.
CCC(C)(C)n1nnnc1C(c1ccccc1)N1CCc2ccccc2C1 (stereo unspecified),0.99,i,6.28*,-1.7,i,i,32.0*,i
c1ccc2c(c1)N1CCCN=C1N2CCN1CCCCC1,-2.06,i,9.51*,2.4,i,i,30.8*,-72.1*
CC(C)CN1CCC(=O)N([C@H](CSc2ccccc2)Cc2ccccc2)CC1,-1.54,i,13.4*,19.1,i,i,41.5*,i
CC(C)C[C@@H](COc1ccccc1)N1CCN(Cc2ccccc2)CCC1=O,-0.11,i,6.34*,15.5,i,i,15.6*,i
Cc1ccc(N2CC(C(=O)Nc3ccc4c(c3)OCO4)CC2=O)cc1C (stereo unspecified),2.84,i,i,17.8,i,i,.,.
CCN(C(=O)c1cccc(S(=O)(=O)N2CCCCC2)c1)C1CCS(=O)(=O)C1 (stereo unspecified),-2.35,.,.,.,i,.,.,.
c1ccc2c(c1)N1CCN=C1N2CCN1CCCCC1,-0.2,i,9.78*,-3.6,i,i,79.7*,-80.4*
COCC(C)n1c(C)cc(C(=O)COC(=O)c2n[nH]c3ccccc23)c1C (stereo unspecified),-1.61,i,i,3.9,i,i,.,.
Cc1[nH]ccc2c1[nH]c1cc(=O)ccc12,2.69,i,i,-13.5,i,i,49.7*,-49.3*
CC(C)C[C@H]1CN=C(Nc2ccccc2)N1CC1CCC(C(C)(C)C)CC1 (stereo partly specified),.,i,28.5*,.,i,100*,59.0*,i
Cc1nc(NCCN2CCOCC2)c2oc3ccccc3c2n1,-1.53,i,i,1.9,i,i,.,.
COc1ccccc1/C=N/NC(=O)CC(=O)NCCc1ccccc1,0,i,i,.,i,i,.,.
Cn1c(SCC(=O)Nc2ccc3[nH]c(=O)[nH]c3c2)nnc1-c1ccc(F)cc1,-0.02,i,i,-7.4,i,i,.,.
O=c1[nH]c(SCc2ccccc2Cl)nc2c1CCC2,-0.32,i,i,-13.9,i,i,.,.
COC(=O)c1ccc(OCCN2CCCCCC2)cc1,0.05,i,i,-7.6,i,i,.,.
CCCCN(C)C(=O)CCC(=O)Nc1ccc2nc(N3CCOCC3)cc(C)c2c1,-0.34,i,7.71*,-0.3,i,i,48.1*,-34.4*
O=c1oc2ccccc2c(N2CCC(c3ccccc3)CC2)c1[N+](=O)[O-],1.81,i,i,-5.5,i,i,4.7,i
Cc1ccc(COn2c(-c3ccc(Cl)cc3Cl)nc3ncccc32)cc1,-5.12*,i,6.61*,-5.2,i,i,30.6*,i
Fc1cccc(F)c1-n1c(CN2CCCC2)csc1=S,-1.83,i,i,0.7,i,i,.,.
Cc1ccccc1C(=O)N1CC(=O)Nc2ccc(F)cc2C1c1ccccc1 (stereo unspecified),0.67,i,i,-8.4,.,i,.,.
SMILES,Kir21 block,CHT inh,CHT allo act,GPR7 antag,ANO1 activ,ANO1 block,CHT activ conf,HEK293 MP dye
CCOC(=O)N1CCC(N2CCN(C3CCCC3)C(CCO)C2)CC1 (stereo unspecified),1.43,i,i,-20.9,i,i,.,.
Cc1cnc(C(=O)Nc2cccc3ncccc23)cn1,0.17,i,7.99*,-6.9,i,i,42.6*,-47.4*
CC[n+]1c(C)sc2cc(C)ccc21,0.2,i,i,-7.3,i,i,67.5*,-58*
COc1ccc(C2=NCCc3cc(OC)c(OC)cc32)cc1,1.04,i,7.49*,-1.1,i,i,26.9*,-92.4*
CCCCNC(=O)CCC(=O)Nc1ccc2nc(N3CCC(C)CC3)cc(C)c2c1,0.06,i,i,-2.9,i,i,37.5*,-35.2*
CCOC(=O)C1CCN(c2nc(-c3ccccc3)nc3c2oc2ccccc23)CC1,0.44,i,i,-4.1,i,i,.,.
COc1cccc(/C=N/NC(=O)c2ccc(=O)n(C)c2)c1OC,0.1,i,6.31*,6.7,i,i,13.7*,-31.8*
Cc1ccc(Cl)cc1N1CCN(S(C)(=O)=O)CC1,0.74,i,i,14.0,i,i,.,.
O=C(c1ccccc1NS(=O)(=O)c1cccc([N+](=O)[O-])c1)N1CCCC1,-0.29,i,i,-14.9,i,i,.,.
Cc1c(C)n(Cc2ccccc2)c2ncnc(NCCCN(C)C)c12,1.12,i,i,-4.6,i,i,25.6*,-39*
C[n+]1ccn(CC(=O)c2cccs2)c1,2.38,i,i,-12.4,i,i,.,.
COc1ccc(Br)cc1/C=N/NC(=O)CN1CCN(Cc2ccccc2)CC1,-1.25,i,i,-5.1,i,i,.,.
O=C(NC(=S)NNC(=O)c1ccc(Cl)cc1Cl)c1cccnc1,0.01,i,i,-9.4,i,i,.,.
CCCNCC(O)Cn1c2ccccc2n2c(=O)cc(C)c(C#N)c12 (stereo unspecified),0.1,i,i,-0.9,i,i,46.3*,-40.5*
COCCNC(=O)CNC(=O)c1nn(-c2ccc(OC)c(Cl)c2)c(=O)c2ccccc12,0.26,i,i,-13.6,i,i,.,.
O=[N+]([O-])c1ccc(-c2nc(-c3ccncc3)no2)cc1,1.34,i,i,-13.9,i,i,26.0*,-36.4*
